Screening results from PubChem BioAssay.
A selection: hits, their analogues and other compounds. The true share with any hit is near 1.2%.
VLA-4 inh – inhibition in a human VLA-4 binding assay; inhibition, % (about 7 µM as worked out from the volumes in the protocol); 330,000 compounds, 0.2% hits; VLA-4 expressing cells, ligand binding flow cytometry; in the data active = inhibition above about 50%
GASC-1 inh – blocks human GASC-1 demethylase activity; Q9H3R0; GST-JMJD2C(1-420) H3K9me3 demethylation, DELFIA europium; inhibition, % at 2.35 µM; 330,000 compounds, 0.069% hits;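 active = more than half of a compound's replicate wells show inhibition beyond 50%, single wells judged on their own value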;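 note: signal counts dimethyl H3K9 product captured on neutravidin plate; 0% = median of DMSO wells and 100% = 0.3 times that DMSO median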
p-CIP stab down – p/CIP protein destabilization. AID 1984. Q05BA5. F442A p/CIP-EGFP cells, EGFP fluorescence, 16 h. decrease of EGFP signal, % at 10 µM. 290,000 compounds, 0.01% hits;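 active = EGFP signal decrease of at least 30% at 10 µM or well 3 SD below plate mean, unless failing retest; inactive = the rest, including hits failing retest or dose response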
GPR7 antagonist – human neuropeptides B/W receptor 1 antagonism; P48145; GPR7-expressing cells, fluorescence antagonist assay; inhibition, % at 4.4 µM; 290,000 compounds, 1.1% hits; in the data active = inhibition above about 16%, passing the limit was not always enough;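 note: cells stimulated with the agonist NPW; 0% = agonist with vehicle and 100% = vehicle without agonist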
Target sequence (P48145 whole entry, looked up): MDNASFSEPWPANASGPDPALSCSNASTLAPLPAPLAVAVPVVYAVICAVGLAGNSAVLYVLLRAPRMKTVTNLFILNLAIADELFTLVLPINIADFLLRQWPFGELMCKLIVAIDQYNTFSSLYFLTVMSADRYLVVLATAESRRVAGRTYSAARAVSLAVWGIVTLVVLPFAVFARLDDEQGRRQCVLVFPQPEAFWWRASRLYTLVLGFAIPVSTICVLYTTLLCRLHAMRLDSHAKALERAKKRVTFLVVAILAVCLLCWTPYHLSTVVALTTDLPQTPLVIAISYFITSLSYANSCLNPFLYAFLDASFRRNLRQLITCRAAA
GPR7 antag conf – confirmation of human GPR7 antagonists; shares compounds with GPR7 antagonist; GPR7-expressing cells, calcium fluorescence antagonist mode; inhibition, % at 4.4 µM; 2,400 compounds, 52% hits; AID 1952; in the data active = inhibition above about 24%;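 note: stimulated with the GPR7 agonist NPW; 0% = agonist plus vehicle and 100% = vehicle alone without agonist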
MCHR1 antag – MCHR1 (human) antagonism in GPR7 counter-screen. MCHR1-expressing cells, fluorescence antagonist assay. inhibition, % at 4.4 µM. 2,400 compounds, 62% hits. shares compounds with GPR7 antagonist; in the data active = inhibition above about 22%;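 note: 0% = vehicle with agonist and 100% = vehicle without agonist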
Active calls of the source: *; / = no result given.

SMILES	VLA-4 inh	GASC-1 inh	p-CIP stab down	GPR7 antagonist	GPR7 antag conf	MCHR1 antag
CCCCCCCCCCOC(=O)Cn1c(COc2ccccc2OC)[n+](C)c2ccccc21	6	11	-11	53*	98*	107*
CCCCCCCCn1ccc(=N)cc1	-6	12	-23	-2	/	/
COc1cc(C2(c3ccc(O)c(OC)c3)C(=O)N(C)c3ccc(C)cc32)ccc1O	3	4	/	/	/	/
Cc1ccc(C(=O)NCCN2C3=NC[C@@H](Cc4ccccc4)N3C[C@H]2Cc2ccc(O)cc2)cc1Br	/	-5	-3	49*	53*	48*
O=C(CN1CCCCC1)N/N=C/c1ccccc1Br	5	-14	-2	30*	-4	-6
CS(=O)(=O)c1ncc(Cl)c(C(=O)Nc2ccc(OC(F)F)cc2)n1	26	-3	-23	51*	88*	94*
COc1ccc(N(C)S(=O)(=O)c2cccc(C(=O)NC3CCC(C)CC3)c2)cc1 (stereo not drawn)	4	-4	-6	40*	36*	48*
COC(=O)COc1ccc(-c2ccccc2)cc1C=O	20	-1	2	31*	17	38*
CC(=O)Oc1cc2c(cc1Cl)C(c1cccs1)CC1(CC(C)(C)NC(=S)N1)O2 (stereo not drawn)	2	-8	-10	-7	/	/
Cc1ccc(S(=O)(=O)NCc2ccc(C(=O)N(C)CCC#N)cc2)cc1	3	7	3	-6	/	/
O=S1(=O)CCC(NC(=S)N2CCOCC2)C1 (stereo not drawn)	-3	0	-36	-6	/	/
CCC(C)c1ccc(N(C(=O)c2ccco2)C(C(=O)NC2CCCC2)c2cccnc2)cc1 (stereo not drawn)	-42	-6	-8	51*	22	14
CC(C(=O)N1CCN(Cc2ccc3c(c2)OCO3)CC1)c1ccc([N+](=O)[O-])cc1 (stereo not drawn)	7	-4	-5	27*	27*	27*
O=[N+]([O-])c1ccc(-c2cnc(SCc3ccccc3Cl)[nH]2)cc1	4	0	-16	9	/	/
COc1cccc(CNCc2cccnc2)c1OCc1ccccc1	6	0	0	19	/	/
CCOc1ccc(/C=C2/Sc3ccc(C(=O)N4CCOCC4)cc3N(C)C2=O)cc1OC	10	-36	-17	0	/	/
CCOC(=O)c1c(N)sc2c(OCC)c(Br)ccc12	-6	-3	4	24*	29*	28*
CS(=O)(=O)c1nc(-c2ccco2)cc(C(F)(F)F)n1	38	1	5	15*	/	/
O=C(COC(=O)C1CC(=O)N(Cc2ccco2)C1)Nc1nc(-c2ccc(F)cc2)cs1 (stereo not drawn)	6	2	/	/	/	/
COC(=O)C(NC(=O)c1ccc(F)cc1)(Nc1ncc(S(=O)(=O)c2ccc([N+](=O)[O-])cc2)s1)C(F)(F)F (stereo not drawn)	20	7	-12	0	/	/
CC(NCc1cc(Br)ccc1OCC(N)=O)C12CC3CC(CC(C3)C1)C2 (stereo not drawn)	-5	-48	-6	27*	28*	35*
COc1ccc(Br)c(C(=O)NC2CCCC2)c1	10	-5	-3	22*	-9	2
COc1cc2c3c(c1)C(C)=CC(C)(C)N3C(=O)C2=O	28	-4	-21	27*	19	23*
O=C(Nc1ccc(Nc2ccccc2)cc1)Nc1ccccc1Cl	11	0	2	6	/	/
C/C=N/NC(=O)CCNC(=O)c1ccccc1	9	1	12	-13	/	/
SMILES	VLA-4 inh	GASC-1 inh	p-CIP stab down	GPR7 antagonist	GPR7 antag conf	MCHR1 antag
O=C(Cc1cccc(C(F)(F)F)c1)Nc1ccccc1	7	6	-8	-7	/	/
Nc1c(C(=O)NCc2ccc3c(c2)OCO3)c2nc3ccccc3nc2n1CCCN1CCOCC1	18	-2	-2	23*	49*	51*
O=C(CN1CCN(S(=O)(=O)c2ccc(Cl)cc2)CC1)Nc1ccc(F)cc1F	-10	3	-10	24*	34*	22*
Cc1ccc(S(=O)(=O)N(C)CCCC(=O)NC(C)(C)CO)cc1	5	-15	-1	-24	/	/
Nn1c(SCc2nc3ccccc3[nH]2)nnc1-c1cccnc1	16	5	-10	-1	/	/
Cc1cc(Br)c2[nH]cc(CCNC(=O)c3ccco3)c2c1	4	8	-7	-1	/	/
Oc1ccccc1N=Nc1nc(-c2ccccc2)c(-c2ccccc2)[nH]1	90*	-3	-6	1	/	/
CC1CCN(S(=O)(=O)c2ccc3c(c2)C(=NO)c2cc(S(=O)(=O)N4CCC(C)CC4)ccc2-3)CC1	0	7	/	-9	/	/
Nc1cc(Cl)ccc1C(=O)OCC(=O)NCC1CCCO1 (stereo not drawn)	-4	-2	/	/	/	/
Cc1cccc(N(CC(=O)N2CCCC2)S(=O)(=O)c2ccccc2)c1	0	-1	-6	23*	-11	1
O=C(Cn1nnc(-c2ccccc2Cl)n1)N1CCCCC1	5	3	-2	-10	/	/
O=[N+]([O-])c1ccc(CN2CCCCCC2)cc1	8	-9	9	-9	/	/
CC(C)c1ccc(NC(=O)C(c2ccc3c(c2)OCO3)N2CCCCC2)cc1 (stereo not drawn)	22	11	-10	24*	14	40*
COc1ccc(C(=O)Nc2nnc(S(=O)(=O)N(C)Cc3ccccc3)s2)cc1	-3	28	-3	41*	22	31*
O=C(Nc1ccc(C(=O)Nc2ccccc2Cl)cc1)c1cccnc1	7	9	-7	-4	/	/
COC(=O)c1ccc(Oc2nc(C(N)=O)cc(-c3ccccc3)n2)cc1	-17	-2	-2	1	/	/
O=C(c1ccccc1-c1ccccc1)N1CCN(c2ccccn2)CC1	20	1	6	27*	23	24*
O=[N+]([O-])c1ncccc1OCc1ccc(Br)cc1F	15	-21	-1	-3	/	/
O=[N+]([O-])c1ccc(NCCNS(=O)(=O)c2ccccc2)cc1	7	19	1	25*	28*	32*
O=C(Nc1nccs1)c1cn(-c2ccccc2)nc1-c1ccccc1	2	-2	6	19*	/	/
Cc1cc(C(=O)CSc2nnc(-c3ccccc3)o2)c(C)n1CC1COc2ccccc2O1 (stereo not drawn)	6	-3	-10	1	/	/
O=C(c1cc(-c2ccc(F)cc2)on1)N1CCCCCC1	2	8	-22	36*	5	26*
Cc1ccccc1Nc1nc(NCc2ccco2)c2ccccc2n1	2	-6	11	27*	14	63*
